From PubChem BioAssay
Only some compounds are listed: those with a hit (about 5.4% of all), similar ones and a draw of the others.
p53 reactivation: mutant p53 re-activation in reporter cells; H1299 p53-A138V BP100-luciferase reporter, luminescence, 24 h; hit rate 0.063% among 320,000; Potency, µM (top dose mostly 92.2 µM), inactives show top-dose activity change, positive = activation, hits mostly activators; AID 504706; further: potency means the concentration at half of the fitted maximal effect; % of control where 0% means no effect; nearly all actives have a fitted effect of over 45% in size
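H1299 (p53-null), stable ts p53-A138V + BP100-Luc; 1000 cells/well, Opti-MEM/10% FBS; cpd 4 pt, 1:5; 24 h, 37 deg C, 5% CO2; detection reagent 10 min RT; luminescence.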
RORgamma inh: blocks mouse ROR gamma transcriptional activity. P51450. Drosophila S2 Gal4-RORgamma UAS-luciferase reporter, 20 h. Potency, µM (highest dose often 53.6 µM), for inactives: at the top dose activity change, negative = inhibition, hits mostly inhibitors. hit rate 5.4% among 310,000; further: potency means the concentration at half of the fitted maximal effect; on the % scale 0 is the no-effect control and ±100 the full control effect; nearly all actives have a fitted effect of over 60% in size
Target sequence (P51450 whole entry, looked up, the tested form may be a part): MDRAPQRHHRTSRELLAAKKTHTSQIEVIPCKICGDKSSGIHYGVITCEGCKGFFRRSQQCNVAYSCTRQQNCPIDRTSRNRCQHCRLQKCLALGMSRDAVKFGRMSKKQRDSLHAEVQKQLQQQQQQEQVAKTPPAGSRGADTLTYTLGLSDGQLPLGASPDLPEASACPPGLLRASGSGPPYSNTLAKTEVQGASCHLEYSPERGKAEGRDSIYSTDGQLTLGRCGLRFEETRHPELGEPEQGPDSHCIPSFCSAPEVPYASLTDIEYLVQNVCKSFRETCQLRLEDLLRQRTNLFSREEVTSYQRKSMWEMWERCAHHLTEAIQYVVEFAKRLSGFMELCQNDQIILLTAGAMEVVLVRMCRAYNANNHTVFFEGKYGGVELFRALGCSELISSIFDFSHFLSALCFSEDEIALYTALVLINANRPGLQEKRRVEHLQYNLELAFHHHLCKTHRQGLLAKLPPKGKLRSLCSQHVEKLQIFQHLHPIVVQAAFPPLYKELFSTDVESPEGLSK
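Drosophila S2 cells stably expressing Gal4-DBD/mouse RORγ fusion under metallothionein promoter plus UAS-luciferase; compound 1 h, then 700 uM CuSO4 induction for 20 h at ambient temperature; inhibition read as reduced luminescence.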
Six1-Eya2 blk: inhibitors of human Six1/Eya2 interaction | Q15475+O00167 | AlphaScreen GST-Six1/His-Eya2 binding, biochemical; hits give low values | activity change, % (no concentration beside the values) | hit rate 0.56% among 360,000 | AID 651725; in the data active means activity change below about -65%; inconclusive means mostly about -30% to -63%; further: on the % scale 0 is the no-effect control and ±100 the full control effect
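Six1/Eya2 binding was read as AlphaScreen signal after compounds were pinned into GST-Six1 plus His-tagged Eya2 (5X stock 250/500 nM) in pH 8.0 Tris/NaCl/TCEP buffer, beads added, then incubated 1 h, 37 C, dark.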
CtBP-E1A blk: CtBP/E1A binding inhibition | activity change, % (no concentration beside the values) | hit rate 0.49% among 340,000 | AID 651724 | AlphaScreen GST-E1A/His-CtBP binding, 1536-well; hits give low values; in the data active means activity change below about -65%; inconclusive means mostly about -30% to -63%; further: on the % scale 0 is the no-effect control and ±100 the full control effect
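Steps: dispense buffer (Tris pH 8.0, NaCl 300 mM, TCEP 1 mM, BSA, Tween 20); add 5X protein mix (GST-E1A, His-CtBP, 125 nM each); pin 23 nL compound; 2 h at 37 °C, dark; add 5X beads (50 ug/mL); 1 h; read.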
VP16 counter: inhibits Gal4-VP16 luciferase reporter, ROR gamma counter-screen. hit rate 3.5% among 310,000. Potency, µM (series often up to 53.6 µM), for inactives: top-dose activity, negative = inhibition, most hits filed as inhibitors. Drosophila S2 Gal4-VP16 UAS-luciferase, luminescence, 20 h;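 further: Gal4-VP16 expression switched on by copper sulfate through the metallothionein promoter; potency means the concentration at half of the fitted maximal effect; on the % scale 0 is the no-effect control and ±100 the full control effect; nearly all actives have a fitted effect of over 50% in size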
* = called active by the depositor; u = inconclusive; x = no result given. Unless noted, the call rests on the fitted dose curve; in most records, active means well fitted curve in the direction sought with a large enough effect; inconclusive means small, poorly fitted or top-dose-only effect, or another doubt; inactive means no such curve, though single readings can be large; an effect the other way counts as inactive or inconclusive.

SMILES | p53 reactivation | RORgamma inh | Six1-Eya2 blk | CtBP-E1A blk | VP16 counter
Fc1ccc(-c2n[nH]c(=S)c3ccccc23)cc1 | 0% | 7.1µM* | -2 | 1 | 16µM*
S=c1[nH]c(-c2ccccc2)cn1/N=C/c1cccs1 | 6% | u | -14 | -11 | u
COc1ccc(NC(=O)CC2C(=O)N(c3ccc(OC)cc3)C(=S)N2NC(=O)c2cccc(F)c2)cc1 (stereo not drawn) | -2% | 13µM* | 2 | 0 | u
Cc1nn(Cc2n[nH]c(=S)n2Cc2ccccc2)c(C)c1Cl | 0% | 5.6µM* | 10 | -5 | 20µM*
Cc1ccsc1/C=N/n1c(-c2ccccn2)n[nH]c1=S | -1% | u | -78* | u | u
O=C(NN=Cc1ccccc1)C(Oc1ccccc1)c1ccccc1 (stereo not drawn) | x | x | 4 | -6 | x
CCN(CC(=O)Nc1ccc(NC(C)=O)cc1)C(=O)c1ccc(Sc2nncn2C)c([N+](=O)[O-])c1 | x | x | 2 | 5 | x
C/C(=N\NC(=O)CSCc1ccc([N+](=O)[O-])cc1)c1ccccc1O | -8% | 0.32µM* | -9 | -5 | 2µM*
CC1CC2=C(NC(=S)NC2c2cccc(F)c2)/C(=C/c2cccc(F)c2)C1 (stereo not drawn) | 3% | 1µM* | u | -20 | 4.5µM*
CCN(CC)c1ccc(NC(=O)c2ccccc2OCC(=O)OC)cc1 | -4% | 26% | u | u | 2%
COc1cccc(C(=O)NC(=S)Nc2ccc(Cl)cc2C(=O)O)c1 | -13% | 10µM* | 2 | 0 | 7.1µM*
CC1(C)CC(=O)C2=C(C1)NC(SCC(=O)Nc1ccccc1)=C(C#N)C21CCCCC1 | 6% | 10% | -1 | 0 | -22%
C/C(=N\NC(=O)C1COc2ccccc2O1)c1ccccn1 (stereo not drawn) | u | 1.8µM* | -91* | -86* | 2.8µM*
CCOC(=O)N/N=C/c1c(F)cccc1F | u | 1% | 2 | 8 | 14%
CCN(CC)c1ccc2nc3ccc(N)cc3[n+](-c3ccccc3)c2c1 | -4% | x | -78* | -84* | x
Cn1cc(Cl)c(-c2n[nH]c(=S)n2-c2ccc(F)cc2)n1 | 6% | -42% | 5 | 6 | 1%
COc1ccc(CCN2C(=O)CC(NNc3ccc([N+](=O)[O-])cc3)C2=O)cc1OC (stereo not drawn) | -7% | 1% | -7 | -3 | 12%
Cc1cc2cc(CNC(=O)NC3CCCCC3)ccc2[nH]1 | u | u | -7 | 12 | -4%
Cc1nnc(SCc2nc3ccccc3[nH]2)s1 | 19% | 9% | -4 | -1 | 10%
CCc1ccc(/C=N/NC(=O)c2cc(C3CC3)nc3ccccc23)s1 | -2% | 1.3µM* | 0 | -2 | 1.8µM*
Cn1c(SCc2ccccc2F)nnc1-c1ccccn1 | -2% | 0% | -7 | x | 4%
Cc1ccc(OCC(=O)NC(=S)Nc2ccccn2)c(Br)c1 | 3% | 10µM* | 8 | 9 | 11µM*
Cc1nc(CS(=O)(=O)c2ccc(Cl)cc2)cc(Sc2ccc(Cl)cc2)n1 | -1% | u | -1 | -4 | 11µM*
COc1ccc(OCC(=O)N2c3ccc(C)cc3C3CN(C)CCC32)cc1 (stereo not drawn) | -3% | 1% | -6 | 15 | 2%
CC(C)(C)C1CCC(=NNc2ncc(C(F)(F)F)cc2Cl)CC1 (stereo not drawn) | -1% | 28µM* | -3 | 5 | 11µM*
SMILES | p53 reactivation | RORgamma inh | Six1-Eya2 blk | CtBP-E1A blk | VP16 counter
CCc1nc2ccc(C(=O)N3CCN(C(=O)c4ccco4)CC3)cn2c1N(C)Cc1nccn1C | x | x | 12 | -6 | x
COc1ccc(N2CCN(C(=O)COC(=O)[C@@H](NC(=O)c3c(F)cccc3F)C(C)C)CC2)cc1 | x | x | -1 | -4 | x
CCC(Oc1ccc(Br)cc1Cl)C(=O)Nc1nnc(C2CC2)s1 (stereo not drawn) | -15% | 13µM* | 0 | -3 | u
CN(/N=C/c1ccc2c(c1)OCO2)c1ccccc1 | 10µM* | -44% | u | -21 | 18µM*
CN(Cc1ccccc1)S(=O)(=O)c1nnc(NC(=O)c2ccc(F)cc2)s1 | 9% | -10% | 3 | -8 | -20%
CCOC(=O)c1c(COc2ccccc2)oc2ccc(O)cc12 | -4% | 3% | -1 | -3 | -3%
